Laboratory results as given in PubChem BioAssay (NCATS).
Where “and” joins values, the source holds several entries; their conditions need not be identical. Identical values can stand only once. Inconclusive results are not listed. Calls of active or inactive are those of the source. Calls follow the shape of the dose curve; as a rule, active = well fitted curve in the direction sought with a large enough effect; inconclusive = small, poorly fitted or top-dose-only effect, or another doubt; inactive = no such curve, though single readings can be large; an effect the other way counts as inactive or inconclusive.

Experiments:
[1] = Cellular Toxicity (caspase-3) Jurkat (AID 655); conditions: Jurkat caspase-3 activation, luminescence; series mostly up to 92.2 µM;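 also: cells exposed to compound for 16 h at 37 °C before reading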; also: potency is read from the fitted curve at half-maximal effect
How it was run: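 5000 Jurkat cells/well; compound 16 hr, 37 °C; Caspase-Glo 3/7 added, 20 min RT; luminescence read. Norm: DMSO = 0%, tamoxifen 100 uM = 100%. AC50, Hill model.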

[2] = Cellular Toxicity (caspase-3) HUV-EC-C (AID 656); conditions: HUV-EC-C cells, caspase-3 activation (apoptosis), vehicle = 0, 100 µM tamoxifen = 100%; series mostly up to 92.2 µM
How it was run: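 qHTS; HUV-EC-C, 1000 cells/well; 5 hr settle, 16 hr cmpd, 37°C; Caspase-Glo 3/7, 20 min RT; luminescence. Norm: DMSO = 0%, tamoxifen 100 uM = 100%. Hill-fit AC50.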

[3] = Cellular Toxicity (caspase-3) SHSY5Y (AID 657); conditions: SH-SY5Y caspase-3 activation, DMSO zero, 10 µM staurosporine = 100%; series mostly up to 91.7 µM;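 also: cells exposed to compound for 16 hours at 37 °C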
How it was run: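 qHTS, SH-SY5Y, 1500 cells/well, 5 h pre-incubation 37 °C; compound 16 h 37 °C; Caspase-Glo 3/7 1 h RT; luminescence. Norm.: DMSO = 0, 10 uM staurosporine = 100%. Hill fit → AC50.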

[4] = Cellular Toxicity (caspase-3) BJ (AID 658); conditions: BJ fibroblasts, luminescence; Potency: caspase-3 activation; series mostly up to 91.7 µM; also: potency is read from the fitted curve at half-maximal effect
How it was run: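 Plated BJ cells (1000/well) rested 5 hr, received compound for 16 hr at 37 °C, then Caspase-Glo 3/7 reagent for 1 hr at room temperature before luminescence reading.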

[5] = Cellular Toxicity (caspase-3) MRC-5 (AID 659); conditions: MRC-5 cells, luminescence; Potency: caspase-3 activation; series mostly up to 91.7 µM; also: potency is read from the fitted curve at half-maximal effect
How it was run: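 Apoptosis readout in MRC-5 cells: luciferase light generated after caspase 3/7 cleaves a peptide-aminoluciferin substrate, measured post 16 hr compound incubation at 37 °C.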

[6] = Cellular Toxicity (caspase-3) SK-N-SH (AID 661); conditions: SK-N-SH caspase-3 activation, qHTS; caspase-3 activation: at 91.7 µM (top of the series), DMSO as zero, staurosporine as full; also: potency is read from the fitted curve at half-maximal effect
How it was run: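 Apoptosis readout in SK-N-SH neuroblastoma: Caspase-Glo 3/7 luminescence following 16 hr treatment in complete culture medium. Normalization used DMSO and 10 uM staurosporine controls.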

[7] = Cellular Toxicity (caspase-3) H-4-II-E (AID 663); conditions: H-4-II-E rat hepatoma, scaled: DMSO 0%, 100 µM tamoxifen 100%; series mostly up to 92.2 µM;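 also: cells exposed to compound for 16 hr before readout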
How it was run: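 Caspase 3/7 activation measured in H-4-II-E cells in complete culture medium after 16 hr treatment at 37 °C, using luciferase-coupled substrate readout; AC50 values come from Hill-equation fits of normalized concentration-response data.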

[8] = Cellular Toxicity (caspase-3) Hek293 (AID 664); conditions: HEK293 caspase-3 activation, DMSO = 0%, 100 µM tamoxifen = 100%; series mostly up to 92.2 µM;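 also: cells exposed to compound for 16 h at 37 °C before readout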
How it was run: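 Apoptosis readout: Caspase-Glo 3/7 signal in human HEK293 cells following 16-hour compound incubation. Responses scaled between DMSO baseline and 100 uM tamoxifen.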

[9] = Cellular Toxicity (caspase-3) N2a (AID 665); conditions: N2a cells, luminescence, normalized: DMSO 0%, 10 µM staurosporine 100%; series mostly up to 92.2 µM;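 also: compound exposure lasted 16 h at 37 °C before readout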
How it was run: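 Concentration-response qHTS: compound-induced caspase-3/7 luminescence in N2a cells (16 h, 37 °C), relative to DMSO and 10 uM staurosporine controls; AC50 obtained using the standard Hill equation.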

[10] = molecular target: Guanine nucleotide-binding protein G(i) subunit alpha-1 (Homo sapiens) (UniProt P63096); assay: qHTS Assay for Inhibitors of RGS12 GoLoco Motif Activity (Green Fluorophore) (AID 879); conditions: Galphai1/FITC-RGS12 GoLoco peptide, fluorescence polarization; series mostly up to 57.1 µM; also: potency is read from the fitted curve at half-maximal effect
How it was run: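 A drop in FITC polarization marked displacement of the FITC-tagged RGS12 GoLoco peptide (10 nM) from Gαi1 (50 nM). Compounds were incubated 10 min at room temperature in Tris pH 7.5 buffer containing 150 mM NaCl, 0.1 mM GDP and 0.05% NP40; unlabeled peptide titration served as control.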

Sequence of Guanine nucleotide-binding protein G(i) subunit alpha-1 (Homo sapiens) (P63096 whole entry, looked up): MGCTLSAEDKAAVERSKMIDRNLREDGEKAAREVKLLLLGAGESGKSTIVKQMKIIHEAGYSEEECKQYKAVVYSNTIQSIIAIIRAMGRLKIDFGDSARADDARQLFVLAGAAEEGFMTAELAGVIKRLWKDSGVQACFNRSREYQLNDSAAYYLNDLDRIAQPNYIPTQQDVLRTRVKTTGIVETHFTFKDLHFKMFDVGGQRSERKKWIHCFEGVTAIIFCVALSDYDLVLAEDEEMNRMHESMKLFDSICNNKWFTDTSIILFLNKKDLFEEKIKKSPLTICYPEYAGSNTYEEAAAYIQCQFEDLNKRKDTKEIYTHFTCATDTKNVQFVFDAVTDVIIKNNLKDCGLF

NNC(N)=O
inactive: Potency [1] | outcome [2] | outcome [3] | Potency [4] | Potency [5] | Potency [6] | outcome [7] | outcome [8] | outcome [9]

ClC=C(Cl)Cl
inactive: Potency [1] | outcome [2] | outcome [3] | Potency [4] | Potency [5] | Potency [6] | outcome [7] | outcome [8] | outcome [9]

C[C@H]1CCC[C@H](O)CCCCCc2cc(O)cc(O)c2C(=O)O1
inactive: Potency [1] | outcome [2] | outcome [3] | Potency [4] | Potency [5] | Potency [6] | outcome [7] | outcome [8] | outcome [9]

Clc1ccccc1Cl
inactive: Potency [1] | outcome [2] | outcome [3] | Potency [4] | Potency [5] | Potency [6] | outcome [7] | outcome [8] | outcome [9]

CCCCCl
inactive: Potency [1] | outcome [2] | outcome [3] | Potency [4] | Potency [5] | Potency [6] | outcome [7] | outcome [8] | outcome [9]

CC(C)(C)c1cc(O)ccc1O
inactive: Potency [1] | outcome [2] | outcome [3] | Potency [4] | Potency [5] | Potency [6] | outcome [7] | outcome [8] | outcome [9]

C[C@H]1CC[C@@H]2[C@@H](C)[C@H]3[C@H](C[C@H]4[C@@H]5CC=C6CC(O[C@@H]7O[C@H](CO)[C@H](O)[C@H](O[C@@H]8O[C@H](CO)[C@@H](O)[C@H](O)[C@H]8O)[C@H]7O[C@H]7O[C@@H](C)[C@H](O)[C@@H](O)[C@H]7O)CC[C@]6(C)[C@H]5CC[C@]34C)N2C1 (some centres not stated)
inactive: Potency [1] | outcome [2] | outcome [3] | Potency [4] | Potency [5] | Potency [6] | outcome [7] | outcome [8] | outcome [9]

O=C/C=C/c1ccccc1
inactive: Potency [1] | outcome [2] | outcome [3] | Potency [4] | Potency [5] | Potency [6] | outcome [7] | outcome [8] | outcome [9]

O=C(O)C(Cl)(Cl)Cl
inactive: Potency [1] | outcome [2] | outcome [3] | Potency [4] | Potency [5] | Potency [6] | outcome [7] | outcome [8] | outcome [9]

CC(C)CCON=O
inactive: Potency [1] | outcome [2] | outcome [3] | Potency [4] | Potency [5] | Potency [6] | outcome [7] | outcome [8] | outcome [9]

C=CCN=C=S
inactive: Potency [1] | outcome [2] | outcome [3] | Potency [4] | Potency [5] | Potency [6] | outcome [7] | outcome [8] | outcome [9]

O=Cc1ccco1
inactive: Potency [1] | outcome [2] | outcome [3] | Potency [4] | Potency [5] | Potency [6] | outcome [7] | outcome [8] | outcome [9]

COc1ccc2c(c1OC)C(=O)OC2C1c2cc3c(cc2CCN1C)OCO3 (configuration not stated)
inactive: Potency [1] | outcome [2] | outcome [3] | Potency [4] | Potency [5] | Potency [6] | outcome [7] | outcome [8] | outcome [9]

O=CC=O
inactive: Potency [1] | outcome [2] | outcome [3] | Potency [4] | Potency [5] | Potency [6] | outcome [7] | outcome [8] | outcome [9]

S=C=S
inactive: Potency [1] | outcome [2] | outcome [3] | Potency [4] | Potency [5] | Potency [6] | outcome [7] | outcome [8] | outcome [9]

O=[N+]([O-])c1ccc(F)c([N+](=O)[O-])c1
inactive: Potency [1] | outcome [2] | outcome [3] | Potency [4] | Potency [5] | Potency [6] | outcome [7] | outcome [8] | outcome [9]

CCOC(=O)c1ccccc1C(=O)OCC
inactive: Potency [1] | outcome [2] | outcome [3] | Potency [4] | Potency [5] | Potency [6] | outcome [7] | outcome [8] | outcome [9]

ClC(Cl)(Cl)Cl
inactive: Potency [1] | outcome [2] | outcome [3] | Potency [4] | Potency [5] | Potency [6] | outcome [7] | outcome [8] | outcome [9]

O=[N+]([O-])c1ccccc1
inactive: Potency [1] | outcome [2] | outcome [3] | Potency [4] | Potency [5] | Potency [6] | outcome [7] | outcome [8] | outcome [9]

ClCC1CO1 (configuration not stated)
inactive: Potency [1] | outcome [2] | outcome [3] | Potency [4] | Potency [5] | Potency [6] | outcome [7] | outcome [8] | outcome [9]

CCCCCCCCOC(=O)c1ccccc1C(=O)OCCCCCCCC
inactive: Potency [1] | outcome [2] | outcome [3] | Potency [4] | Potency [5] | Potency [6] | outcome [7] | outcome [8] | outcome [9]

Oc1cc(Cl)c(Cl)cc1Cl
inactive: Potency [1] | outcome [2] | outcome [3] | Potency [4] | Potency [5] | Potency [6] | outcome [7] | outcome [8] | outcome [9]

O=C1C=CC(=O)C=C1
inactive: Potency [1] | outcome [2] | outcome [3] | Potency [4] | Potency [5] | Potency [6] | outcome [7] | outcome [8] | outcome [9]

N#CC(C#N)=Cc1cc(O)c(O)c(O)c1
inactive: Potency [10]

O=C1CCO1
inactive: Potency [1] | outcome [2] | outcome [3] | Potency [4] | Potency [5] | Potency [6] | outcome [7] | outcome [8] | outcome [9]

NC(=O)COc1c(F)cc(SCCNS(=O)(=O)c2ccccc2)cc1F
inactive: Potency [10]

Clc1ccc(N2C[C@H]3CC[C@@H](C2)N3)nn1
inactive: Potency [10]

Cc1sc2ccccc2c1CC1=NCCN1
inactive: Potency [10]

C[C@@H]1O[C@H](C[N+](C)(C)C)CS1
inactive: Potency [10]

COC1=CC(=O)O[C@@H](/C=C/c2ccccc2)C1
inactive: Potency [1] | outcome [2] | outcome [3] | Potency [4] | Potency [5] | Potency [6] | outcome [7] | outcome [8] | outcome [9]

CCCn1c(=O)c2[nH]c(C3CCCC3)nc2n(CCCOC(=O)c2ccc(S(=O)(=O)F)cc2)c1=O
inactive: Potency [10]

[O]=[Cr](=[O])([OH])[O][Cr](=[O])(=[O])[OH]
active: Potency [1] 31.6 µM | Potency [4] 15.8 µM | Potency [5] 20 µM and 25.1 µM | Potency [6] 20 µM | caspase-3 activation [6] 80.2%
inactive: outcome [7] | outcome [8] | outcome [9]

C[C@@H]1[C@@H]2Cc3ccc(O)cc3[C@@]1(C)CCN2CC1CC1
inactive: Potency [10]

CCN(CCCl)Cc1ccccc1Br
inactive: Potency [10]

O=c1c2ccccc2[se]n1-c1ccccc1
active: Potency [10] 12.6 µM

C[C@]12CCC(=O)C[C@@H]1CC[C@@H]1[C@@H]2CC[C@]2(C)[C@@H](O)CC[C@@H]12
inactive: Potency [1] | outcome [2] | outcome [3] | Potency [4] | Potency [5] | Potency [6] | outcome [7] | outcome [8] | outcome [9]

[O]=[Cd]
inactive: Potency [1] | outcome [2] | outcome [3] | Potency [4] | Potency [5] | Potency [6] | outcome [7] | outcome [8] | outcome [9]

NCCCP(=O)(O)O
inactive: Potency [10]

c1ccc2c(N3CCNCC3)cccc2c1
inactive: Potency [10]

O=S1(=O)N(CCN2CC=C(c3c[nH]c4cc(F)ccc34)CC2)c2cccc3c2N1CCC3
inactive: Potency [10]

C[N+](C)(C)CC#CCOC(=O)Nc1cccc(Cl)c1
inactive: Potency [10]

O=C1C2CC=CCC2C(=O)N1SC(Cl)(Cl)Cl (configuration not stated)
inactive: outcome [2] | outcome [3] | Potency [4] | Potency [5] | outcome [7] | outcome [8] | outcome [9]
active: Potency [1] 1.58 µM

[Cl-].[Cl-].[Hg+2]
inactive: Potency [1] | outcome [2] | outcome [3] | Potency [4] | Potency [5] | Potency [6] | outcome [7] | outcome [8] | outcome [9]

CC(C)Nc1ccc(Nc2ccccc2)cc1
inactive: Potency [1] | outcome [2] | outcome [3] | Potency [4] | Potency [5] | Potency [6] | outcome [8] | outcome [9]

C[N+]1(C)CCN(c2ccccc2)CC1
inactive: Potency [10]

NCCc1c[nH]c2ccc(C(N)=O)cc12
inactive: Potency [10]

CC(=O)NBr
inactive: Potency [10]
